According to PubChem BioAssay AID2185 (Vanderbilt High Throughput Screening Facility, 2009):
Entries with a potency or affinity are not part of this list.

Molecular target: Metabotropic glutamate receptor 4 (Rattus norvegicus) (UniProt P31423)
Experiment: PubChem AID 2185
Conditions: HEK/GIRK cells expressing rat mGluR4, thallium flux PAM; active compounds read high; call rule not given here

Metabotropic glutamate receptor 4 (Rattus norvegicus), sequence (P31423 whole entry, looked up): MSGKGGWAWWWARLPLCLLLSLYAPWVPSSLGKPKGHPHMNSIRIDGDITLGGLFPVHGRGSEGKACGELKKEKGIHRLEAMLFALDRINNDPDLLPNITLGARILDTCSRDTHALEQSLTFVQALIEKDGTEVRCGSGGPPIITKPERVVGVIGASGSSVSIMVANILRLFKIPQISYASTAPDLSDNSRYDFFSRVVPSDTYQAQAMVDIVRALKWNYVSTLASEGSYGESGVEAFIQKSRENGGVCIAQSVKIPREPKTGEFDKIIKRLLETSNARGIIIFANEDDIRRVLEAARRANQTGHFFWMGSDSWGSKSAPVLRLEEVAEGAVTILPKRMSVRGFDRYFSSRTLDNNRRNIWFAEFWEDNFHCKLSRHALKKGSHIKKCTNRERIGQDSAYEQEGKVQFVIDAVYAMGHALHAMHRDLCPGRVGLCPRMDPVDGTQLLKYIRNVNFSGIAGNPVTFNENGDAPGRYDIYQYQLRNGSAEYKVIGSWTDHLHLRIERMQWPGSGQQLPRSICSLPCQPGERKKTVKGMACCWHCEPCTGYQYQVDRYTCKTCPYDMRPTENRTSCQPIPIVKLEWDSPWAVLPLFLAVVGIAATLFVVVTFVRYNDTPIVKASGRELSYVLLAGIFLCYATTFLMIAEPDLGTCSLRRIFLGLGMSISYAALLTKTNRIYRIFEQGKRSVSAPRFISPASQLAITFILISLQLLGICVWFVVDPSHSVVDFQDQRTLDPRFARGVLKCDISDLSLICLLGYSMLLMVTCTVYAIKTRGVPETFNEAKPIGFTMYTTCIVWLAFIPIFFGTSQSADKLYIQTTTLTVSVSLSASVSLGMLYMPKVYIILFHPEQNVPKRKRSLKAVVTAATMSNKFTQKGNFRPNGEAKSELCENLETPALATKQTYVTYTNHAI

% glutamate max, inactive:
O=C(Nc1ccc(N2CCCS2(=O)=O)cc1)c1ccccn1 30.1%, O=C(Nc1cccc(C(F)(F)F)n1)c1ccccn1 25.1%, COc1cc(NC(=O)c2ccccn2)ncn1 25.5%
